Among the test systems are NCI-H23 lung; NCI-H226 lung; NCI-H322M lung; HOP-62 NSCLC; NCI-H460 lung; 786-0 renal; DU-145 prostate; MDA-MB-231 breast; SF-268 CNS; SNB-19 CNS; UACC-62 melanoma; SK-MEL-28 melanoma; SN12C renal; UO-31 renal; OVCAR-5 ovarian; OVCAR-3 ovarian; NCI/ADR-RES ovarian; MDA-MB-435 melanoma; KM12 colon; MCF7 breast.
What all share (assay): NCI-60 one-dose screen, 48 h (100 = growth as untreated, 0 = no growth, -100 = all killed)
Common to all, as to conditions: 10 µM unless noted

Compounds without any hit were thinned out: in the full panel of roughly 83,000, 20% have a hit.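 Activity criterion: percent growth below 10, measured after cells in 96-well plates were exposed to a single compound concentration for 48 hours.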 A number with no mark means an inactive call. Activity calls are given as the source filed them.

For the compound `CC(C)(C)NCC(O)c1ccccc1Cl` (stereo unspecified), the growth with NCI-H23 lung was 25%; with NCI-H226 lung it was 45%; in the assay on NCI-H322M lung, 28.3%; in the assay with HOP-62 NSCLC it was 29.3%; in the assay on NCI-H460 lung, 6.76% (active); in the assay on 786-0 renal, 20.9%. The growth is -27.8% (active) with DU-145 prostate; 12.8% with MDA-MB-231 breast; 26.6% in the assay on SF-268 CNS; 27.8% with SNB-19 CNS; 24% in the assay with UACC-62 melanoma; 48.2% with SK-MEL-28 melanoma. For the same compound, the growth with SN12C renal was 24.1%; in the assay on UO-31 renal, 48.1%; with OVCAR-5 ovarian, 11%; in the assay with OVCAR-3 ovarian, -25.7% (active); with NCI/ADR-RES ovarian, 85.6%; with MDA-MB-435 melanoma, -52.5% (active). The growth with KM12 colon is 3.52% (active).

For the compound `C1CN1c1nc(N2CC2)nc(N2CC2)n1`, the growth is 15.8% in the assay on NCI-H23 lung; 58.6% in the assay on NCI-H226 lung; 78.1% with NCI-H322M lung; 31.3% in the assay on HOP-62 NSCLC; 16.5% in the assay on NCI-H460 lung; 9.79% (active) with 786-0 renal. Also, the growth was -1.22% (active) in the assay on DU-145 prostate; 87.8% with MDA-MB-231 breast; 30.4% in the assay with SF-268 CNS; 35.9% in the assay on SNB-19 CNS; 41.1% in the assay on UACC-62 melanoma; 51.7% with SN12C renal. Also, the growth with UO-31 renal was 1.86% (active); with OVCAR-5 ovarian, 64.5%; in the assay with OVCAR-3 ovarian it was 65.8%; in the assay with NCI/ADR-RES ovarian, 36.8%; in the assay with MDA-MB-435 melanoma it was 63.9%; in the assay on MCF7 breast, 20.9%. In the assay on KM12 colon, the growth is 61.8%.

In the case of `CC(/C=N/N=C(N)N)=N/N=C(N)N`, the growth in the assay on NCI-H23 lung is 95.3%; with NCI-H226 lung it was 97.4%; in the assay with NCI-H322M lung, 34.9%; in the assay with HOP-62 NSCLC it was 81.1%; with NCI-H460 lung, 66.2%; in the assay with 786-0 renal, 70.4%. For the same compound, the growth with DU-145 prostate is 93.9%; in the assay on MDA-MB-231 breast, 102%; in the assay on SF-268 CNS it was 72.9%; in the assay with SNB-19 CNS, 87.3%; with UACC-62 melanoma, 93.6%; with SK-MEL-28 melanoma, 96.4%. The growth in the assay with SN12C renal was 94.9%; in the assay on UO-31 renal, 69.9%; in the assay on OVCAR-5 ovarian, 84.4%; in the assay on OVCAR-3 ovarian it was 79.8%; in the assay on NCI/ADR-RES ovarian, 74.3%; in the assay on MDA-MB-435 melanoma it was 100%. For the same compound, the growth was 98.1% in the assay on MCF7 breast and 73.1% in the assay on KM12 colon.

Take `CCCCCN(CCCCC)CC(O)c1ccc(C)c(Cl)c1` (stereo unspecified): the growth in the assay on NCI-H23 lung was 89.3%; with NCI-H226 lung, 84.4%; in the assay with NCI-H322M lung, 102%; in the assay on HOP-62 NSCLC it was 90.1%; in the assay with NCI-H460 lung, 101%; with 786-0 renal, 98.2%. Moreover, the growth with DU-145 prostate was 118%; in the assay with MDA-MB-231 breast, 97.4%; in the assay with SF-268 CNS, 106%; in the assay on SNB-19 CNS it was 98%; with UACC-62 melanoma it was 90.5%; in the assay on SK-MEL-28 melanoma, 96.6%. Besides, the growth with SN12C renal is 101%; in the assay with UO-31 renal, 88.3%; in the assay on OVCAR-5 ovarian, 83.8%; in the assay on NCI/ADR-RES ovarian, 104%; in the assay on MDA-MB-435 melanoma, 104%; in the assay on MCF7 breast it was 95.5%. Further, the growth in the assay on KM12 colon is 105%.

For `c1ccc2nc(OCCN3CC3)ccc2c1`, the growth was 74.2% with NCI-H23 lung; 83.1% in the assay with NCI-H226 lung; 94% in the assay on NCI-H322M lung; 76.8% with HOP-62 NSCLC; 72.3% in the assay with NCI-H460 lung; 84.2% in the assay on 786-0 renal. Further, the growth with DU-145 prostate is 98.6%; in the assay on MDA-MB-231 breast, 75%; with SF-268 CNS it was 96.6%; with SNB-19 CNS, 87%; in the assay with UACC-62 melanoma, 79.3%; with SK-MEL-28 melanoma, 111%. Also, the growth in the assay with SN12C renal was 79.9%; in the assay with UO-31 renal it was 59.4%; in the assay on OVCAR-5 ovarian it was 86.2%; with OVCAR-3 ovarian, 74.3%; in the assay on NCI/ADR-RES ovarian it was 89.2%; in the assay on MDA-MB-435 melanoma, 83.3%. Moreover, the growth was 71.4% with MCF7 breast and 80.3% in the assay with KM12 colon.

Consider `CCCCNCCc1ccccn1`, for which the growth in the assay with NCI-H23 lung was 99.9%; with NCI-H226 lung it was 110%; with NCI-H322M lung it was 113%; in the assay with HOP-62 NSCLC it was 107%; in the assay on NCI-H460 lung, 107%; in the assay on 786-0 renal it was 97.6%. Further, the growth in the assay with DU-145 prostate is 113%; with MDA-MB-231 breast, 114%; in the assay on SF-268 CNS, 107%; in the assay with SNB-19 CNS, 113%; with UACC-62 melanoma, 109%; in the assay on SK-MEL-28 melanoma it was 104%. Moreover, the growth in the assay on SN12C renal was 112%; in the assay on UO-31 renal, 88.4%; with OVCAR-5 ovarian, 101%; in the assay with OVCAR-3 ovarian it was 106%; with NCI/ADR-RES ovarian, 105%; in the assay with MDA-MB-435 melanoma, 109%. The growth in the assay on MCF7 breast is 92.1%; in the assay with KM12 colon, 102%.

On to `COC(C)(C)CCC[C@H](C)C/C=C/C(C)=C/C(=O)OC(C)C`, for which the growth in the assay on NCI-H23 lung was 78.7%; in the assay on NCI-H226 lung it was 103%; in the assay on NCI-H322M lung it was 108%; in the assay on HOP-62 NSCLC, 107%; in the assay with NCI-H460 lung, 109%; in the assay on 786-0 renal, 85.8%. In addition, the growth in the assay on DU-145 prostate is 113%; with MDA-MB-231 breast it was 102%; in the assay on SF-268 CNS, 103%; with SNB-19 CNS, 109%; in the assay with UACC-62 melanoma, 96.6%; in the assay with SK-MEL-28 melanoma it was 101%. Moreover, the growth was 92.5% in the assay on SN12C renal; 84.9% with UO-31 renal; 128% with OVCAR-5 ovarian; 111% in the assay on OVCAR-3 ovarian; 91.7% in the assay on NCI/ADR-RES ovarian; 97.4% in the assay on MDA-MB-435 melanoma. In the assay on KM12 colon, the growth is 107%.

For the compound `CCCCn1cc(C(=O)/C(C#N)=C/c2cc3ccccc3nc2Cl)c2cc(OC)ccc21`, the growth was 92.8% in the assay with NCI-H23 lung; 84.3% with NCI-H226 lung; 98% in the assay on NCI-H322M lung; 86.1% with HOP-62 NSCLC; 101% in the assay on NCI-H460 lung; 97% in the assay with 786-0 renal. The growth in the assay with DU-145 prostate is 104%; in the assay on MDA-MB-231 breast, 87.8%; in the assay on SF-268 CNS it was 83.1%; in the assay with SNB-19 CNS it was 90.3%; in the assay with UACC-62 melanoma, 81.4%; in the assay with SK-MEL-28 melanoma, 107%. Also, the growth was 79.2% with SN12C renal; 61.6% in the assay with UO-31 renal; 102% with OVCAR-5 ovarian; 78.6% in the assay on OVCAR-3 ovarian; 91.7% in the assay with NCI/ADR-RES ovarian; 101% in the assay with MDA-MB-435 melanoma. For the same compound, the results for the growth in the assay with MCF7 breast and with KM12 colon were 72% and 94.5%, respectively.

The record behind these values is PubChem BioAssay (NCI).
